Measured values: PubChem BioAssay (NCATS)
Records with an inconclusive call do not appear. Calls of active or inactive are those of the source. Unless noted, calls come from the whole dose curve; as a rule, active = well fitted curve in the direction sought with a large enough effect; inconclusive = small, poorly fitted or top-dose-only effect, or another doubt; inactive = no such curve, though single readings can be large; an effect the other way counts as inactive or inconclusive.

What was measured:
[1] = target: Estrogen receptor (Homo sapiens) (UniProt P03372); test: qHTS assay for small molecule antagonists of estrogen receptor alpha signaling (AID 588513; active = well fitted curve in the direction sought with a large enough effect in the signal ratio, with a control signal flat, not every such curve was filed as active; the % refers to the signal ratio; note: % is set by controls: 0 for no effect and ±100 for the full control effect)
Procedure, shortened: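 Antagonist mode: inhibition of 0.5 nM 17-beta-estradiol-driven beta-lactamase reporter in HEK 293 ER-alpha-UAS-bla cells, 18 h at 37C, CCF4 readout after 2 h at RT. Normalised to estradiol and DMSO; titration fitted to Hill.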

[2] = target: Estrogen receptor (Homo sapiens) (UniProt P03372); test: qHTS assay for small molecule agonists of estrogen receptor alpha signaling (AID 588514; calls by dose curve;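 note: 0% = vehicle only and 100% = reference agonist; nearly all actives have a fitted effect of over 70% in size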)
Procedure, shortened: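 ER-alpha-UAS-bla GripTite HEK293 cells, 5000/well in 2% charcoal/dextran-stripped FBS medium, treated with compound titrations 18 h at 37 C. CCF4 beta-lactamase read by fluorescence after 2 h RT; normalised to 20 nM 17-beta-estradiol (100%) and DMSO (0%), Hill fit for EC50 and efficacy.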

[3] = target: Peroxisome proliferator-activated receptor gamma (Homo sapiens) (UniProt P37231); test: qHTS assay for small molecule agonists of peroxisome proliferator-activated receptor gamma signaling (AID 588536; active = well fitted curve in the direction sought with a large enough effect in the signal ratio, with a control signal flat, not every such curve was filed as active; the % refers to the signal ratio;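 note: 0% = DMSO basal wells and 100% = rosiglitazone at 2 µM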)
Procedure, shortened: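 Test agents, titrated, stimulated HEK293 UAS-bla cells overnight (16 h, 37 C). Substrate CCF4 was then added for two hours at room temperature before fluorescence reading.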

[4] = target: Vitamin D3 receptor (Homo sapiens) (UniProt P11473); test: qHTS assay for small molecule antagonists of vitamin D receptor signaling (AID 588541; calls by dose curve;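 note: receptor activated by calcitriol during compound treatment; series mostly up to about 77 µM; % is set by controls: 0 for no effect and ±100 for the full control effect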)
Procedure, shortened: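 VDR-UAS-bla HEK293T cells (2000/well, 2% charcoal-stripped FBS) were treated with titrated compounds plus 1-alpha,25-dihydroxyvitamin D3 (50 nM or 3 nM final) for 16 h at 37 C. CCF4 beta-lactamase fluorescence was read; Hill fits gave IC50.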

[5] = target: Vitamin D3 receptor (Homo sapiens) (UniProt P11473); test: qHTS assay for small molecule agonists of vitamin D receptor signaling (AID 588543; calls by dose curve;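 note: 0% = DMSO basal and 100% = reference agonist control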)
Procedure, shortened: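 Agonist-mode beta-lactamase reporter: HEK293T VDR-UAS-bla cells in charcoal-stripped 2% FBS, compound series 16 h 37 C, CCF4 2 h RT. EC50 from Hill fit, scaled against DMSO and 50 nM calcitriol control.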

[6] = qHTS assay for small molecule agonists of retinoid X receptor alpha signaling (AID 588544; calls by dose curve;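 for activation: 0% = DMSO basal wells and 100% = reference agonist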); details: HEK293T RXRa-UAS-bla, beta-lactamase reporter, 18 h; 530 nm emission
[7] = target: Retinoic acid receptor RXR-alpha (Homo sapiens) (UniProt P19793); test: as above
[8] = target: Thyroid hormone receptor beta (Homo sapiens) (UniProt P10828); test: qHTS assay for small molecule agonists of thyroid hormone receptor beta signaling (AID 588545; calls by dose curve;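 note: 0% = DMSO only and 100% = 10 nM T3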)
Procedure, shortened: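 Compounds were tested as agonists in TR-UAS-bla-GripTite HEK 293 cells. After 18 hrs at 37 C, CCF4 substrate was added and fluorescence read after 2 hrs at room temperature.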

[9] = qHTS assay for small molecule antagonists of retinoid X receptor alpha signaling (AID 588546; active = well fitted inhibition curve with a large enough effect in the signal ratio, with a control signal flat, not every such curve was filed as active; the % refers to the signal ratio;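 note: cells stimulated with 9-cis-retinoic acid as agonist; % is set by controls: 0 for no effect and ±100 for the full control effect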); details: HEK293T RXRa-UAS-bla, beta-lactamase ratio, antagonist mode; measured here: W530 green channel, cytotoxicity proxy
Procedure, shortened: (§1)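 Beta-lactamase reporter inhibition, read as CCF4 fluorescence ratio (ex 405, em 460/530 nm) after 2 h at RT. HEK293T UAS-bla cells, 2500/well, were stimulated with 9-cis-RA at 500 or 100 nM final alongside test compound for 18 h at 37 C.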

[10] = target: Retinoic acid receptor RXR-alpha (Homo sapiens) (UniProt P19793); test: as above; details: HEK293T RXRa-UAS-bla, beta-lactamase ratio, antagonist mode
Procedure, shortened: as §1

[11] = qHTS assay for small molecule agonists of the antioxidant response element (ARE) signaling pathway (AID 651741; active = well fitted activation curve with a large enough effect in the signal ratio; the % refers to the signal ratio; note: % of control where 0% means no effect)
Procedure, shortened: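 Compounds in DMSO are pinned onto HepG2 ARE-bla cells (2,000/well) that were preincubated 5 h; plates stay 16 h at 37 C, then beta-lactamase activity is detected with LiveBLAzer B/G substrate by fluorescence.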

[12] = qHTS assay for small molecule activators of the p53 signaling pathway (AID 651743; active = well fitted activation curve with a large enough effect in the signal ratio, not every such curve was filed as active; the % refers to the signal ratio; note: series mostly up to about 92 µM; % of control where 0% means no effect); details: HCT-116 p53RE-bla, beta-lactamase FRET ratio, 16 h; activation: stronger effect = higher value
Procedure, shortened: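 Cell-based beta-lactamase reporter (p53 response elements, HCT-116 background). After a 5-hour preincubation, cells received compound for 16 hours at 37 C; substrate development ran 2 hours at room temperature.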

[13] = qHTS assay for small molecule activators of the nuclear factor-kappa B (NF-kB) signaling pathway (AID 651749; active = well fitted activation curve with a large enough effect in the signal ratio; the % refers to the signal ratio; note: series mostly up to about 77 µM; % of control where 0% means no effect); details: NF-kB-bla ME-180 cells, beta-lactamase FRET ratio, 16 h; activation: stronger effect = higher value
Procedure, shortened: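 Screening used 2,000 ME-180 reporter cells per well exposed to pinned compound (23 nL) or DMSO; after 16 hr at 37C, beta-lactamase expression under NF-kB control was assessed through FRET.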

[14] = qHTS assay for environmental chemicals that activate the Aryl hydrocarbon Receptor (AhR) signaling pathway (AID 651777); details: 1A2-DRE human hepatoma cells, luciferase, 24 h; activation: stronger effect = higher value; note: % of control where 0% means no effect; nearly all actives have a fitted effect of over 15% in size
Procedure, shortened: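 Measured luciferase activity, read 30 min after One-Glo addition at room temperature, from human hepatoma cells bearing a dioxin response element–CYP1A2 promoter reporter and exposed to compound for 24 hr at 37 C.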

[15] = target: Peroxisome proliferator-activated receptor alpha (Homo sapiens) (UniProt Q07869); test: qHTS assay for small molecule agonists of the peroxisome proliferator-activated receptor alpha (PPARalpha) signaling pathway (AID 651778); details: PathHunter PPARalpha complementation, chemiluminescence, 6 h; stronger effect = higher value; note: % of control where 0% means no effect
Procedure, shortened: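 Cells plated at 2,000/well and held overnight at 37 C, 5% CO2, then compound added by pin tool for 6 hr; after PathHunter detection reagent and 60 min at room temperature, chemiluminescence from enzyme complementation was read.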

[16] = qHTS assay for small molecule agonists of the antioxidant response element (ARE) signaling pathway measured by Nrf2-dependant transcriptional activity - cell viability counter screen (AID 720653; active = well fitted curve in the direction sought with a large enough effect in the repeat runs; an effect the other way counts as inactive or inconclusive; note: % is set by controls: 0 for no effect and ±100 for the full control effect); details: ARE-bla HepG2 viability, CellTiter-Glo ATP luminescence, 16 h; max response: stronger effect = lower value
Procedure, shortened: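 ARE-bla HepG2 cells (2,000/well) rested 5 hrs at 37C/5% CO2, then exposed to compounds in DMSO for 16 hrs. Viability was read in the same wells as intracellular ATP by luminescence, 30 min at room temperature after reagent addition.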

[17] = qHTS assay for cell viability of HEK293 cells (AID 743288); details: ATP luminescence (CellTiter-Glo), 18 h; max response: stronger effect = lower value; note: % is set by controls: 0 for no effect and ±100 for the full control effect; nearly all actives have a fitted effect of over 50% in size
Procedure, shortened: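 Total intracellular ATP, measured with a luciferase-coupled reagent, indicates the number of viable HEK293 cells. Exposure to test chemicals lasts 18 h at 37 C in 1,536-well format at 2,000 cells/well.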

[18] = qHTS assay for cell viability of the p53RE-bla HCT-116 cell line (AID 743292); note: % is set by controls: 0 for no effect and ±100 for the full control effect; nearly all actives have a fitted effect of over 55% in size
Procedure, shortened: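 Intracellular ATP of p53RE-bla HCT-116 cells measured by luciferase luminescence following 16 h compound incubation at 37 C; DMSO-only wells served as vehicle controls.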

Furin (Homo sapiens) = Furin (Homo sapiens) (UniProt P09958); test: Furin counterscreen qHTS for Zika virus inhibitors (AID 1347149); note: nearly all actives have a fitted effect of over 70% in size; note: potency is the fitted concentration of half-maximal effect;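 for activity change, negative = inhibition: purified recombinant full-length human furin enzyme at 5 nM; fluorescence gain from furin cutting a BOC-RVRR-AMC peptide substrate over 15 min; top concentration of the series differs between compounds; plate controls were no-inhibitor control for no effect and no-enzyme control for full effect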
Procedure, shortened: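 Fluorogenic cleavage of BOC-RVRR-AMC (2 microM final, Km ~15 µM) was monitored (ex 340, em 450 nm) at 37C after 15 min RT preincubation of 5 nM furin with compounds in HEPES pH 7.0 buffer with CaCl2 and Triton X-100. Percent inhibition was fitted to a 4-parameter Hill curve.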

[19] = system: Zika virus NS2B-NS3 protease (unlinked); test: Optimization of GU AMC qHTS for Zika virus inhibitors: Unlinked NS2B-NS3 protease assay (AID 1347151);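 note: series mostly up to about 52 µM; 0% = no-inhibitor control and -100% = no-enzyme control; nearly all actives have a fitted effect of over 80% in size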
Procedure, shortened: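 Fluorescence gain (340/450 nm) over 15 min at room temperature, ~20% conversion, gave percent inhibition fitted to a 4-parameter Hill equation; enzyme was unlinked NS2B-NS3 (25 nM final), pH 8.0 Tris buffer.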

[20] = HepG2 cells viability qHTS for Zika virus inhibitors (AID 1347168); note: potency is the fitted concentration of half-maximal effect
Procedure, shortened: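 Counter-screen for cytotoxicity of hits from NS2B-NS3 protease qHTS. Overnight-attached cells (2.5 x 10^5 cells/mL, DMEM/4% FBS) were dosed in titration, incubated 24 to 48 hours, then assayed by CellTiter Glo.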

[21] = target: Nuclear receptor subfamily 1 group I member 2 (Rattus norvegicus) (UniProt Q9R1A7); test: qHTS assay for small molecule activators of the rat pregnane X receptor (rPXR) signaling pathway (AID 651751; call rule not given here; note: 0% is about no effect); details: rPXR reporter cells, luciferase (One-Glo), 24 h
[22] = system: Zika virus NS2B-NS3 protease; test: Primary screen GU AMC qHTS for Zika virus inhibitors (AID 1347154);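 note: 0% = no-inhibitor control and -100% = no-enzyme control; nearly all actives have a fitted effect of over 70% in size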
Procedure, shortened: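 Unlinked Zika NS2B hydrophilic domain/NS3 protease domain noncovalent complex (25 nM final) in 10 mM Tris-HCl pH 8.0, 0.01% Tween 20, with AMC peptide substrate. Fluorescence (ex 340, em 450 nm) change over 15 min, room temperature; percent inhibition fitted to 4-parameter Hill equation.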

[23] = system: Zika virus NS2B-NS3 protease (linked construct); test: Confirmatory screen NINDS AMC qHTS for Zika virus inhibitors (AID 1347152); note: potency is the fitted concentration of half-maximal effect; nearly all actives have a fitted effect of over 70% in size
Procedure, shortened: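 IC50s from 4-parameter Hill fits of percent inhibition, based on AMC fluorescence gain (340/450 nm) over 15 min with 10 microM Bz-Nle-KRR-AMC. Enzyme: 1 nM linked NS2B-NS3 in Tris-HCl pH 8.0; 15-min compound preincubation.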

[24] = system: Zika virus NS2B-NS3 protease (unlinked complex); test: Confirmatory screen GU AMC qHTS for Zika virus inhibitors (AID 1347153)
Procedure, shortened: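 Fluorescence change (ex 340/em 450 nm) over 15 min, ~20% substrate conversion, normalized to no-inhibitor and no-enzyme controls, then Hill-fitted. Unlinked protease at 25 nM; AMC peptide 10 µM.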

[25] = Confirmatory screen NINDS Rhodamine qHTS for Zika virus inhibitors (AID 1347161); note: potency is the fitted concentration of half-maximal effect; nearly all actives have a fitted effect of over 60% in size
Procedure, shortened: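 In 10 mM Tris-HCl pH 8.0 containing 0.01% Tween 20, linked NS2B-NS3 protease (25 nM final) is exposed to test compounds for 15 min. Cleavage of 1.5 microM Rhodamine110 substrate is tracked by fluorescence over 15 min.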

[26] = system: Zika virus NS2B-NS3 protease (linked construct); test: 384 well plate NINDS Rhodamine confirmatory qHTS for Zika virus inhibitors (AID 1347164);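 note: fluorescence from protease cleavage of Ac-LKRR-rhodamine 110 substrate; potency is the fitted concentration of half-maximal effect; nearly all actives have a fitted effect of over 65% in size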
Procedure, shortened: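 Fluorescence at 485/538 nm was measured 25 minutes after adding 10 microM Ac-LKRR-Rd substrate, in the dark at room temperature. The protease (5, 30 or 60 nM final) had been preincubated ~15 minutes with compound; aprotinin as control.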

[27] = Primary qHTS for small molecule stabilizers of the endoplasmic reticulum resident proteome: Secreted ER Calcium Modulated Protein (SERCaMP) assay (AID 1508630); note: % is set by controls: 0 for no effect and ±100 for the full control effect
Procedure, shortened: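 GLuc-SERCaMP-expressing SH-SY5Y cells, pretreated 16 h with compound, are challenged with thapsigargin to empty ER calcium stores; after 4 h, coelenterazine is added directly to the medium and luminescence is imaged.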

Chain of Estrogen receptor (Homo sapiens) (P03372 whole entry, looked up): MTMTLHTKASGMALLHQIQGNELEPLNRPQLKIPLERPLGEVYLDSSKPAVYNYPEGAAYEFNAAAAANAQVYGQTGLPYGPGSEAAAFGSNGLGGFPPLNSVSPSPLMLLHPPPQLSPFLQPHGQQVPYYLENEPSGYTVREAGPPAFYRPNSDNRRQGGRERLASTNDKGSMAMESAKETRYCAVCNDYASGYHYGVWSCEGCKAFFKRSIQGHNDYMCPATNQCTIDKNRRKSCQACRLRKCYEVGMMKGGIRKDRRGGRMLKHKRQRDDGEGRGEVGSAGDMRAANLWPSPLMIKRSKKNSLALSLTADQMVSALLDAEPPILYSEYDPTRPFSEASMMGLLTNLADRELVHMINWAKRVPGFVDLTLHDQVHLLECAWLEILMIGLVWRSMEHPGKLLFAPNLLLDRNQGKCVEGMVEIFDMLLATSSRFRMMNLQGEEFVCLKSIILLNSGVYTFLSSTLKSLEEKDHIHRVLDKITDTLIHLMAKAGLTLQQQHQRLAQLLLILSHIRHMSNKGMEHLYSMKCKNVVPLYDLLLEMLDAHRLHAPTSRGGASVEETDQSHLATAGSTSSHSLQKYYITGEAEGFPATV
Chain of Retinoic acid receptor RXR-alpha (Homo sapiens) (P19793 whole entry, looked up): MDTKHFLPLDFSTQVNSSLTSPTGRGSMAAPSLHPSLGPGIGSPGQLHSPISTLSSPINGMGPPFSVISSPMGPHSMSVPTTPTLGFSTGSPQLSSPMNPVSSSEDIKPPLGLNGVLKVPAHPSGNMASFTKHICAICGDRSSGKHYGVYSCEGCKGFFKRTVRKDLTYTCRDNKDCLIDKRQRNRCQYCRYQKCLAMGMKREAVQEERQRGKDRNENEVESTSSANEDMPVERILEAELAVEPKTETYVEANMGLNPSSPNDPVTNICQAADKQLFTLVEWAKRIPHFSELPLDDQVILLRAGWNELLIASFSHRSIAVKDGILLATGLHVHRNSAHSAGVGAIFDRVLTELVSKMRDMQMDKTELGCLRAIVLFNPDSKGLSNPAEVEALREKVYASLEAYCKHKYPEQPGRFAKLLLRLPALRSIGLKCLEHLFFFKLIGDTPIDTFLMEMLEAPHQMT
Chain of Vitamin D3 receptor (Homo sapiens) (P11473 whole entry, looked up): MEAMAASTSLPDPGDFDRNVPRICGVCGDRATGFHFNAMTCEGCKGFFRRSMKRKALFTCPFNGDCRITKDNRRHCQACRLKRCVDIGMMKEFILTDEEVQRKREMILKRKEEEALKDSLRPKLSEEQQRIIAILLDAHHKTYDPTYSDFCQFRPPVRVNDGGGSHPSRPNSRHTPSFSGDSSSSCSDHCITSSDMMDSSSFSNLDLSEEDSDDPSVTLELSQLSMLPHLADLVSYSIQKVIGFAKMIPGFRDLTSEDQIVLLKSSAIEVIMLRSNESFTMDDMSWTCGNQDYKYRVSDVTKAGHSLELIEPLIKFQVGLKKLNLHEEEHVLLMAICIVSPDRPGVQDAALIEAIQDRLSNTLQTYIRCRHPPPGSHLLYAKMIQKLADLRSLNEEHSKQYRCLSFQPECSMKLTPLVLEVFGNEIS
Chain of Furin (Homo sapiens) (P09958 whole entry, looked up): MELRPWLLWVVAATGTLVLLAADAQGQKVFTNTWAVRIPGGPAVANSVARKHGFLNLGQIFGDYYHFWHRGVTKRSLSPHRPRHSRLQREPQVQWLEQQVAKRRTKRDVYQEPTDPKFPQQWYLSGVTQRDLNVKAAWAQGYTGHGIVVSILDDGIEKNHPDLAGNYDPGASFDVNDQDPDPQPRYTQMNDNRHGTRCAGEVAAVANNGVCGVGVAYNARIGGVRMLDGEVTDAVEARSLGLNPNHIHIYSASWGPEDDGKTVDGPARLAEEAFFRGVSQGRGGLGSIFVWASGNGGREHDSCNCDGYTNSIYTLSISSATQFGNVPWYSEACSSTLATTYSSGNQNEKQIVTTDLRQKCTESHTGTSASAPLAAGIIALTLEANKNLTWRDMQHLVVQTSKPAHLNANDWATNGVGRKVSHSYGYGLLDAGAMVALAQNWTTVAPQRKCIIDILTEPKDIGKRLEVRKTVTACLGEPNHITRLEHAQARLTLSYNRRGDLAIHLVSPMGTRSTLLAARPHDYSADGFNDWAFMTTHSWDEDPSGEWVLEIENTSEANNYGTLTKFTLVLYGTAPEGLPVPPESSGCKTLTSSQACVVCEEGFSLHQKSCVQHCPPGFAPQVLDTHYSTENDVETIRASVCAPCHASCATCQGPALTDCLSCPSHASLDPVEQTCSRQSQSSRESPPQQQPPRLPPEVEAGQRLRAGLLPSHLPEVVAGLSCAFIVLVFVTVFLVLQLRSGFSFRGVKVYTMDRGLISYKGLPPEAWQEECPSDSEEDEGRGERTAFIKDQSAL
Chain of Nuclear receptor subfamily 1 group I member 2 (Rattus norvegicus) (Q9R1A7 whole entry, looked up): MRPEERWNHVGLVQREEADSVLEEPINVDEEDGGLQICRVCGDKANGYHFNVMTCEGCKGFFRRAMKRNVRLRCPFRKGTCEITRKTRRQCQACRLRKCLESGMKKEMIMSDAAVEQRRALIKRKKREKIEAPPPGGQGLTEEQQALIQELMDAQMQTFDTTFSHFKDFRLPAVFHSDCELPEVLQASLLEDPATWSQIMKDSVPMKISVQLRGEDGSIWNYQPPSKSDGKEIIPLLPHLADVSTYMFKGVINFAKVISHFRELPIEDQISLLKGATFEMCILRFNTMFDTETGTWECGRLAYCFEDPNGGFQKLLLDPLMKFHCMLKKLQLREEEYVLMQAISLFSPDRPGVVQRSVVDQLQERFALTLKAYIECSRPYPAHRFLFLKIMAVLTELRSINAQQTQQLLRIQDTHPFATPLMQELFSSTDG
Chain of Thyroid hormone receptor beta (Homo sapiens) (P10828 whole entry, looked up): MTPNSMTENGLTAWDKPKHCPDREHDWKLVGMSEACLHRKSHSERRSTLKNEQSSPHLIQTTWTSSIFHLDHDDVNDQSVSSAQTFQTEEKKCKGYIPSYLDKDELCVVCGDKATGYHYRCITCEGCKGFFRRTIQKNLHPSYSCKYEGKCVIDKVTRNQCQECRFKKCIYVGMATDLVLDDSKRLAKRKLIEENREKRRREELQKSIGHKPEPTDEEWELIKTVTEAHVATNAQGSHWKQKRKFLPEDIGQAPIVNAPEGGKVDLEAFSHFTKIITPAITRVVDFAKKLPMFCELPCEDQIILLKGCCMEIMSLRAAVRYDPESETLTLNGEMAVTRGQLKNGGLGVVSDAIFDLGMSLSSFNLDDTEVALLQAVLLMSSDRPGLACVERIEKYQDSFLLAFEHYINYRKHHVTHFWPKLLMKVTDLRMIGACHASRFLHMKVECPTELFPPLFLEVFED
Chain of Peroxisome proliferator-activated receptor alpha (Homo sapiens) (Q07869 whole entry, looked up): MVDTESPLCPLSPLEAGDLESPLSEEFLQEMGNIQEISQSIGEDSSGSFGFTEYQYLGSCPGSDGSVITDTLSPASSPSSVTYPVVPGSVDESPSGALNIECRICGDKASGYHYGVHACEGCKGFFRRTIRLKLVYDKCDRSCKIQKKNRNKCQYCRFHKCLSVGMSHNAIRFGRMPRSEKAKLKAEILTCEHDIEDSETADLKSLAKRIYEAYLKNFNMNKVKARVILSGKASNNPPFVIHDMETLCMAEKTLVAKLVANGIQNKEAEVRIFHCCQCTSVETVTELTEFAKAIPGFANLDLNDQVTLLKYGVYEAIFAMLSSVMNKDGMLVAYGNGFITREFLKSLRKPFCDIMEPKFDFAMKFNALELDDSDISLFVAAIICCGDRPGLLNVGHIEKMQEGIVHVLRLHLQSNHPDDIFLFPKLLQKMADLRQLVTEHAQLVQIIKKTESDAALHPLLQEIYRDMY
Chain of Peroxisome proliferator-activated receptor gamma (Homo sapiens) (P37231 whole entry, looked up): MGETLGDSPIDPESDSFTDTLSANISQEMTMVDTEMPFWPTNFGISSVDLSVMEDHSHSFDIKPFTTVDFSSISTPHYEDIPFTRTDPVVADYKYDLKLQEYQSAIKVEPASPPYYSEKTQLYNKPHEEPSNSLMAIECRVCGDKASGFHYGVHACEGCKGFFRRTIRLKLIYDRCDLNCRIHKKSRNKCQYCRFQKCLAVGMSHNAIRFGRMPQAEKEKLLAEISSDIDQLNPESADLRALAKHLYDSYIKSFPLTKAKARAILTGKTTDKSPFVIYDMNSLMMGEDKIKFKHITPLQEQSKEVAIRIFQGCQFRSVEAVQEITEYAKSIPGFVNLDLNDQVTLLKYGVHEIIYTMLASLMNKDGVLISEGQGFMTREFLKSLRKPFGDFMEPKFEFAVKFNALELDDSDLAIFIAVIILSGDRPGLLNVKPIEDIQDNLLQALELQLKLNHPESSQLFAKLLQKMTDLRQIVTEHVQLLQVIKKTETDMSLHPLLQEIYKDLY

CC(C)OC(=O)Nc1ccccc1
-15.4%: max response [6]
-6.41%: max response [9]
inactive: Potency [1] | Potency [2] | outcome [3] | outcome [4] | Potency [5] | outcome [7] | Potency [8] | max response [10] -6.43% | Potency [11] | activation [12] -1.81% | activation [13] 0.27% | activation [14] 12.4% | max response [15] -0.246% | max response [16] -3.27% | max response [17] -1.53% | outcome [18] | Potency (Furin (Homo sapiens)) | outcome [19] | Potency [20] | max response [21] 10.9%

CCCCC/C=C\C/C=C\CCCCCCCC(=O)NCCO
inactive: activity change, negative = inhibition [22] 7.86% [at 6.83 µM]

CNc1ccc2oc(C[C@@H]3OC4(CC[C@@H]3C)O[C@H]([C@@H](C)C(=O)c3ccc[nH]3)[C@H](C)C[C@H]4C)nc2c1C(=O)O (stereo not given in full)
inactive: Potency [27]
active: Potency (Furin (Homo sapiens)) 21.5 µM | Potency [23] 19.2 µM | Potency [24] 24.1 µM | Potency [25] 9.87 µM | Potency [26] 44.7 µM | Potency [20] 26.2 µM
